# Article PMC5540273 (PLoS ONE, 2017)
# Test system: T1, AMPK-alpha2
# T1 construct: gene PRKAA2
# Conditions: concentration: 1 μM, replicates: in singlicate; n = 1
# 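Also: KINOMEscan kinase panel screen.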
row,SMILES,%Inh
1,CCC(=O)c1c(-c2ccccc2)c2cc(Cl)ccc2c(=O)n1Cc1cc(S(C)(=O)=O)n(CC(F)F)n1,8%
2,CCC(=O)c1c(-c2ccccc2)c2cc(Cl)ccc2c(=O)n1Cc1cc(S(C)(=O)=O)n(CC(N)=O)n1,0%
3,O=C(Nc1ccc2c(c1)OCO2)NC1CCN(c2ccnc(NCc3ccc(F)cc3)n2)CC1 [GSK1379859],0%
4,Cn1c(=O)c(F)c(Nc2ccc(I)cc2F)c2c(=O)n(OC[C@H](O)CO)cnc21,13%
5,Nc1nccc2scc(-c3ccc4c(c3)CCN4C(=O)Cc3ccccc3)c12 [GSK2576924],21%
6,C[C@@H]1CC[C@H](C(=O)NC2CCCCC2)CN1c1cc(-c2ccc3c(N)n[nH]c3c2)nc(N)n1 [GSK2291363],14%
7,O=C(NCCNc1ccnc(Nc2ccc(F)cc2)n1)Nc1ccc2c(c1)OCO2 [GSK1379882],2%
8,CCS(=O)c1ccc(-c2coc3ccc(-c4nnc(C)o4)cc23)cc1 (stereo not shown),1%
9,Cc1cccc(-c2cc(-c3c[nH]nc3-c3ccccn3)ccn2)c1 [GW679395],0%
10,CN1C(=O)C(Nc2ccccc2)=C(c2ccccc2)C1=O [SB-300079],1%
11,COc1cccc(-n2cnc3c(N)ncnc32)c1 [SKF-97416],15%
12,COc1ccc(CNC(=O)NC2CCN(c3ccnc(Nc4ccc(F)cc4)n3)C2)cc1 (stereo not shown) [GSK1379706],0%
13,Nc1n[nH]c2nnc(-c3ccccc3)c(-c3ccccc3)c12 [GW554060],14%
14,Cc1nnc(-c2ccc3ncn(-c4ccc(S(C)=O)cc4)c3c2)o1 (stereo not shown),2%
15,CCn1c(-c2nonc2N)nc2ccccc21 [SB-693162/GW549034],0%
16,O=C(Nc1n[nH]c2cc(-c3ccccc3F)ccc12)C1CC1 [SB-733371],0%
17,CC(C)(C)c1ccc(C(=O)Nc2cn3cc(-c4ccccc4)ccc3n2)cc1,0%
18,Nc1ncnc2c1ncn2-c1cccc2ccccc12 [SKF-97184],21%
19,CCCC(=O)Nc1n[nH]c2ncc(-c3cccc4ccccc34)cc12 [SB-642057],19%

row,SMILES,%Inh
1,Cc1cccc(-c2nc(Nc3ccc4c(cnn4C)c3)c3ccccc3n2)n1 [GW876731],17%
2,COC(=O)c1c(-c2ccccc2)c2cc(Br)ccc2c(=O)n1Cc1ccc(NC(=O)CCC(=O)O)cc1,22%
3,O=C1NC(=O)C(c2ccccc2)=C1Nc1cccc(O)c1 [SB-390534],0%
4,CCCNC(=O)Nc1ccc(Oc2ncnc3ccn(C)c23)cc1,12%
5,COc1cc2nccc(Nc3cccc(Oc4ccccc4)c3)c2cc1OC.Cl [GW284543],0%
6,COc1cc2ncn(-c3cc(OCCCc4ccccc4)c(C(N)=O)s3)c2cc1OC [GSK205189],0%
7,CCn1c(-c2ccoc2)nc2cnccc21 [SB-733887],9%
8,COc1ccc(-c2coc3ccc(-c4nnc(SCc5cccc(C#N)c5)o4)cc23)cc1,0%
9,COC(=O)c1c(-c2ccccc2)c2cc(C)ccc2c(=O)n1Cc1ccccc1,0%
10,CCc1nc(-c2cccc(C)c2)c(-c2ccncc2)s1,0%
11,Cc1ccc(Oc2ccc(Nc3ncnc4cc[nH]c34)cc2C)cn1,14%
12,COc1cccc(C2=C(N(C)c3ccccc3)C(=O)NC2=O)c1 [SB-334865],13%
13,COc1ccc(-n2cnc3c(N)ncnc32)cc1 [SKF-97236],20%
14,Cc1c(Cn2c(C)nn3c(=O)cc(N4CCO[C@H](C)C4)nc23)cccc1C(F)(F)F [GSK2373690],27%
15,COc1cc(Nc2nccc(N3CCC(NC(=O)C(C)c4ccc(Cl)cc4)C3)n2)cc(OC)c1OC (stereo not shown) [GSK1379757],0%
16,COc1cc2ncn(-c3cc(OCc4ccc(S(C)(=O)=O)cc4)c(C(N)=O)s3)c2cc1OC [GW869979],0%
17,Cc1nnc(-c2ccc(C)c(-c3ccc(C(=O)O)cc3)c2)o1 [GW608005],0%
18,COc1ccc(-c2cc3c(C)nc(N)nc3n([C@H]3CC[C@H](O)CC3)c2=O)cn1,0%
